The values below come from PubChem BioAssay (NCATS).

SMILES strings stand for the structures. Several values for one entry are separate records, joined by “and”; a condition that tells them apart may be missing. Equal values may be shown once. Inconclusive results are not listed. Unmarked numbers belong to inactive results. Activity calls are given as the source filed them. Calls follow the shape of the dose curve; as a rule, active = well fitted curve in the direction sought with a large enough effect; inconclusive = small, poorly fitted or top-dose-only effect, or another doubt; inactive = no such curve, though single readings can be large; an effect the other way counts as inactive or inconclusive.

Assay [1] has as its target Cellular tumor antigen p53 (Homo sapiens) (UniProt P04637). The experiment in a line: Primary qHTS for small molecule compounds that upregulate eGFP-tagged delta133p53alpha (in N-terminal) cells. (AID 2060322). Also: nearly all actives have a fitted effect of over 75% in size. Also: potency is read from the fitted curve at half-maximal effect.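 As to activation: cells pre-induced with doxycycline then dosed without doxycycline; series mostly up to about 56 µM; 0% = DMSO vehicle and 100% = reference activator.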 As to conditions: NCI-H358 eGFP-delta133p53alpha fluorescence, 24 h; activation: stronger effect = higher value. Summed up:
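NCI-H358 cells pre-induced 24 h with 10 ng/ml doxycycline for eGFP-delta133p53alpha, plated dox-free and exposed 24 h at 37C to titrated compounds. Fixed, Hoechst-stained; gated GFP peak intensity by laser scanning cytometry, normalized to DMSO (0%) and 57.5 uM 5-azacytidine (100%).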
(qHTS replaces the single test concentration by a dilution series.)

For assay [2], the target named is Aldehyde dehydrogenase, mitochondrial (Homo sapiens) (UniProt P05091). Put plainly: qHTS for Inhibitors of the Aldehyde Dehydrogenase Family (ALDH2) Primary screen (AID 2061308).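 Also: plate controls were vehicle for no effect and reference inhibitor for full effect; nearly all actives have a fitted effect of over 55% in size.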
The target of assay [3] is Retinaldehyde dehydrogenase 3 (Homo sapiens) (UniProt P47895). The experiment in a line: qHTS for Inhibitors of the Aldehyde Dehydrogenase Family (ALDH1A3) Primary screen (AID 2061315).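 Also: plate controls were DMSO vehicle for no effect and reference inhibitor for full effect.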
The nature of assay [4]: BET inhibitor-based combinations targeting novel dependencies in MECOM-rearranged (r) AML: SET-2 cell line (AID 2202231). Also: nearly all actives have a fitted effect of over 35% in size. Also: potency is read from the fitted curve at half-maximal effect.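 As to viability: plate controls were DMSO treated cells for no effect and wells without cells for full effect.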 As to conditions: SET-2 AML cells viability, CellTiter-Glo luminescence, 48 h; viability: stronger effect = lower value, concentration not given here. Summed up:
(§1)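 Luminescent ATP readout (CellTiter-Glo) after 48 hr drug exposure gives viability. Curves span 11 concentrations and are normalized to DMSO and empty wells. Activity is reported as area under the curve and its Z-transform within each cell line.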
(Cellular ATP, detected with luciferase, serves as a proxy for viable cell number.)

The nature of assay [5]: BET inhibitor-based combinations targeting novel dependencies in MECOM-rearranged (r) AML: OCI-AML3 cell line (AID 2202232). Also: nearly all actives have a fitted effect of over 35% in size. Also: potency is read from the fitted curve at half-maximal effect. Conditions: Potency: OCI-AML3 viability. Summed up: as §1
Assay [6] in a line: BET inhibitor-based combinations targeting novel dependencies in MECOM-rearranged (r) AML: MV-4-11 cell line (AID 2202233). Also: nearly all actives have a fitted effect of over 45% in size. Also: potency is read from the fitted curve at half-maximal effect. Summed up:
(§2)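 Luminescent ATP readout (CellTiter-Glo, 15 min at room temperature) after 48 hr drug exposure gave viability. Dose-response curves, normalized to DMSO and empty-well controls, were summarized as area under the curve and its mean-centred Z-score.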

Assay [7] can be described thus: BET inhibitor-based combinations targeting novel dependencies in MECOM-rearranged (r) AML: HNT-34 cell line (AID 2202234). Also: nearly all actives have a fitted effect of over 35% in size. Also: potency is read from the fitted curve at half-maximal effect. Summed up:
as §2

Assay [8] in a line: BET inhibitor-based combinations targeting novel dependencies in MECOM-rearranged (r) AML: UCSD-AML1 cell line (AID 2202235). Also: nearly all actives have a fitted effect of over 40% in size. Also: potency is read from the fitted curve at half-maximal effect. An outline of the steps: as §2
Assay [9] can be described thus: BET inhibitor-based combinations targeting novel dependencies in MECOM-rearranged (r) AML: AML-194 cell line (AID 2202237; also: nearly all actives have a fitted effect of over 40% in size; also: potency is read from the fitted curve at half-maximal effect). An outline of the steps: as §1
Assay [10] in a line: BET inhibitor-based combinations targeting novel dependencies in MECOM-rearranged (r) AML: AML-191 cell line (AID 2202236; also: nearly all actives have a fitted effect of over 35% in size; also: potency is read from the fitted curve at half-maximal effect). Summed up:
as §1

Sequence of Cellular tumor antigen p53 (Homo sapiens) (P04637 whole entry, looked up): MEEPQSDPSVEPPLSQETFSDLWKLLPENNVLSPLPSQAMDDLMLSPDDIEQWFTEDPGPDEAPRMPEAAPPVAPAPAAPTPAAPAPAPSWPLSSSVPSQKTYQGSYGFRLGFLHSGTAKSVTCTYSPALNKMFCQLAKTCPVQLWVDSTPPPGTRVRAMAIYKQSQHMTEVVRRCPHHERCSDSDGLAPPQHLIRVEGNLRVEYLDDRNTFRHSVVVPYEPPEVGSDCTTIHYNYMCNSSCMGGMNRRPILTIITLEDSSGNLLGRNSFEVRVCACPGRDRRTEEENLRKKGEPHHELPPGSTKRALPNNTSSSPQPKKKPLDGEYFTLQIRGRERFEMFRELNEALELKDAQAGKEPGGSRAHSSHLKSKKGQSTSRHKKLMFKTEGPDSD

`C=CCn1c(=O)c2cnc(Nc3ccc(N4CCN(C)CC4)cc3)nc2n1-c1cccc(C(C)(C)O)n1`: the Potency is 21.7 µM (active) and 2.69 µM (active) in assay [1]; 1320 nM (active) in assay [4]; 1660 nM (active) in [5]; 742 nM (active) in assay [6]; 296 nM (active) in assay [7]; 833 nM (active) in assay [8]. For the same compound, the Potency in assay [9] is 742 nM (active). For the same compound, the Potency result in assay [2] and in [3] was “inactive” each time.
A word on the viability: it is a read-out of living cells in per cent, often relative to untreated cells. `CNC(=O)c1c(-c2ccc(F)cc2)oc2cc(N(CCO)S(C)(=O)=O)c(C3CC3)cc12`: in assay [1], the activation is -6.02% and -15.2%. Further, the Potency entry in assay [2], in assay [3], in [5], in [6], in assay [7] and in assay [8] was “inactive” in each case. Further, the Potency result in [10] and in [9] was “inactive” in each case. The viability in assay [4] is 119%.
Turning to `C#Cc1cccc(Nc2ncnc3cc(OC)c(OCCCCCCC(=O)NO)cc23)c1`, the Potency in assay [1] was 8.63 µM (active) and 5.36 µM (active) and 544 nM (active); in assay [4], 1480 nM (active); in assay [5], 1050 nM (active); in [6], 296 nM (active); in assay [7] it was 934 nM (active); in assay [8], 1180 nM (active). Moreover, the results for the Potency in [10] and in assay [9] were 1050 nM (active) and 2090 nM (active), respectively. For the same compound, the Potency entry in [2] and in assay [3] was “inactive” throughout.
Regarding `CC(C)c1c2cc(-c3ccnc(NC4CCC(NC5CCOCC5)CC4)n3)ccc2nn1C` (stereo unspecified), the Potency was 0.478 µM (active) in assay [1]; 296 nM (active) in [4]; 209 nM (active) in assay [5]; 93.4 nM (active) in assay [6]; 235 nM (active) in [7]; 118 nM (active) in assay [8]. For the same compound, the Potency in assay [10] is 166 nM (active); in assay [9], 417 nM (active). Moreover, the Potency result in assay [2] and in [3] was “inactive” each time.
`CC(C)c1cc(C(C)C)c(CC(=O)NS(=O)(=O)Oc2c(C(C)C)cccc2C(C)C)c(C(C)C)c1`: the activation in assay [1] was 11.6% and 19%. For the same compound, the Potency entry in [2], in assay [3], in assay [8] and in [9] was “inactive” each time. Also, in [4], the viability is 106%. Also, the Potency is 10500 nM (active) in assay [5], 5250 nM (active) in assay [6], 7420 nM (active) in assay [7] and 8330 nM (active) in assay [10].
In the case of `CCCCN(CCCC)C(=O)CN1C[C@H](c2ccc3c(c2)OCO3)[C@@H](C(=O)O)[C@@H]1c1ccc(OC)cc1`, the activation in [1] was -2.39% and -6.46%. The Potency entry in [2], in assay [3], in assay [5], in assay [6], in [7] and in [8] was “inactive” throughout. For the same compound, the Potency result in assay [10] and in [9] was “inactive” each time. For the same compound, the viability in assay [4] was 107%.
As to `CCC(CC)CC1(C(=O)Nc2ccccc2SC(=O)C(C)C)CCCCC1`, the activation in assay [1] is 18.8%. Besides, the Potency entry in [2], in [3], in [5], in assay [6], in [7] and in assay [8] was “inactive” each time. Moreover, the Potency result in assay [10] and in [9] was “inactive” throughout. The viability in [4] is 117%.
As to `N#CCNC(=O)c1ccc(-c2ccnc(Nc3ccc(N4CCOCC4)cc3)n2)cc1`, the Potency in assay [1] was 8.49 µM (active); in assay [4] it was 4170 nM (active); in assay [5], 16600 nM (active); in assay [6], 833 nM (active); in [7], 2950 nM (active); in assay [8], 1480 nM (active). Moreover, the Potency in assay [10] was 4680 nM (active); in [9], 5250 nM (active). Besides, the Potency result in [2] and in [3] was “inactive” throughout.
On to `CS(=O)(=O)c1ccc(C(=O)Nc2ccc(Cl)c(-c3ccccn3)c2)c(Cl)c1`, for which the activation in assay [1] was -14.7% and -1.91%. In addition, the Potency entry in [2], in assay [3], in [5], in [6], in [7] and in [8] was “inactive” each time. The Potency result in assay [10] and in [9] was “inactive” in each case. Also, the viability in assay [4] was 106%.
Take `CCCn1c(=O)c2[nH]c(-c3cnn(Cc4cccc(C(F)(F)F)c4)c3)nc2n(CC)c1=O`: in assay [1], the activation was 0.955%. For the same compound, the Potency entry in assay [2], in assay [3], in [5], in [6], in assay [7] and in [8] was “inactive” each time. Besides, the Potency result in assay [10] and in assay [9] was “inactive” throughout. Also, in assay [4], the viability is 114%.
Turning to `CC(C)CC(=O)Nc1n[nH]c2c1CN(C(=O)C1CCN(C)CC1)C2(C)C`, the Potency was 6.11 µM (active) and 4.78 µM (active) in [1]; 10500 nM (active) in assay [4]; 1320 nM (active) in assay [5]; 372 nM (active) in assay [6]; 2350 nM (active) in assay [7]; 2350 nM (active) in [8]. The Potency in [10] and in assay [9] was 5900 nM (active) throughout. Besides, the Potency entry in assay [2] and in assay [3] was “inactive” throughout.
As to `CCN(c1cc(C#CCN2CCOCC2)cc(C(=O)NCc2c(C)cc(C)[nH]c2=O)c1C)C1CCC(N(C)CCOC)CC1` (stereo unspecified), the activation in assay [1] is -11.7%. The Potency result in assay [2], in assay [3], in assay [5], in assay [6], in assay [7] and in assay [8] was “inactive” in each case. Moreover, the Potency entry in assay [10] and in assay [9] was “inactive” each time. The viability in [4] was 113%.
On to `Cn1cc(-c2ccc(S(=O)(=O)n3ccc(/C=C/C(=O)Nc4ccccc4N)c3)cc2)cn1`, for which the Potency in [1] is 19 µM (active); in assay [4], 1860 nM (active); in [5], 1180 nM (active); in assay [6], 1180 nM (active); in [7], 1050 nM (active); in assay [8], 1180 nM (active). For the same compound, the Potency in assay [10] is 833 nM (active); in [9], 1050 nM (active). Further, the Potency entry in assay [2] and in assay [3] was “inactive” throughout.
On to `C1=C/COCc2cc(ccc2OCCN2CCCC2)Nc2nccc(n2)-c2cccc(c2)COC/1`, for which the Potency was 15.3 µM (active) in assay [1]; 4170 nM (active) in assay [4]; 3320 nM (active) in assay [5]; 13.2 nM (active) in assay [6]; 2090 nM (active) in [7]; 1180 nM (active) in assay [8]. Further, the figures for the Potency in assay [10] and in assay [9] were 1860 nM (active) and 2350 nM (active), respectively. Further, the Potency result in assay [2] and in [3] was “inactive” each time.
For `NC(=O)c1ccccc1Nc1ccnc(Nc2cccc(O)c2)n1`, the Potency was 30.1 µM (active) in [1]; 5900 nM (active) in assay [4]; 18600 nM (active) in assay [5]; 662 nM (active) in [6]; 1660 nM (active) in assay [8]. Also, the Potency entry in assay [2] and in assay [3] was “inactive” in each case.
